# Measurements: the supplement of paper PMC10127200
# Counter-ions that a name gives are not always drawn.
# What was measured:
# Assay in all cases: Euclidean distance of Cell Painting phenotypic profile (signed KS, 77 features) to DMSO centroid (dimensionless distance); 5 or 10 uM (library dependent); higher = stronger phenotypic change vs DMSO (phenoactivity)
# Details in all cases: 48 h
# 786-O = system: 786-O
# How it was run: (§1)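 Phenoactivity is computed as Euclidean distance to the median vehicle profile. The profiles, drawn from 77 Harmony features scored as signed Kolmogorov-Smirnov statistics versus same-plate vehicle wells, were corrected for plate position, correlation-weighted and replicate-averaged at the top dose. Stained cells were imaged confocally at 20X (9 fields/well) after 48 h with library compounds at 10 or 5 uM, 0.1% DMSO final, in five cancer lines and a healthy fibroblast line.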
# A549 = system: A549
# How it was run: as §1
# DU145 = system: DU145
# How it was run: as §1
# FB = system: FB
# How it was run: as §1
# HEPG2 = system: HEPG2
# How it was run: as §1
# OVCAR4 = system: OVCAR4
# How it was run: as §1
Structure (SMILES),Euclidean distance (786-O),Euclidean distance (A549),Euclidean distance (DU145),Euclidean distance (FB),Euclidean distance (HEPG2),Euclidean distance (OVCAR4)
C[C@@H](O[C@H]1OCCN(Cc2nn(P(=O)(O)O)c(=O)[nH]2)[C@H]1c1ccc(F)cc1)c1cc(C(F)(F)F)cc(C(F)(F)F)c1 [Fosaprepitant dimeglumine salt],1.86,1.37,1.18,1.21,1.4,0.995
C[C@]1(COc2ccc(N3CCC(Oc4ccc(OC(F)(F)F)cc4)CC3)cc2)Cn2cc([N+](=O)[O-])nc2O1 [Delamanid],0.922,1.11,0.888,0.823,0.492,0.969
CC(C)(CCCCCC(O)CCCCCC(C)(C)C(=O)O)C(=O)O,0.76,0.809,0.925,0.851,0.375,1.06
Oc1ccc(Nc2nc(-c3ccc(Cl)cc3)cs2)cc1,1.72,2.03,1.54,2.15,2.49,1.41
O=C(C[S+]([O-])Cc1ccco1)NC/C=C\COc1cc(CN2CCCCC2)ccn1 (stereo not drawn) [Lafutidine],0.976,1.04,1.52,1.4,2.06,1.4
CCc1cncnc1N1CCN(Cc2nc3ccc(C(F)(F)F)cc3[nH]2)CC1,1.03,0.742,0.956,1.1,0.883,1.13
O=c1c(O[C@@H]2O[C@H](CO)[C@@H](O)[C@H](O)[C@H]2O)c(-c2ccc(O)c(O)c2)oc2cc(O)cc(O)c12 [Isoquercitrin],0.868,0.899,0.931,0.989,0.812,1.03
COc1ccccc1N1CCN(CC(O)COc2cccc3ccccc23)CC1 (stereo not drawn) [Naftopidil],1.4,1.01,0.795,1.01,0.934,0.99
Cn1cnc2c1c(=O)[nH]c(=O)n2C [Theobromine],0.718,0.658,0.727,0.792,1.77,0.9
Cc1cc(OCc2nnc(SC3CCCC3)n2-c2cccnc2)ccc1-c1ccc(S(C)(=O)=O)cc1,3.57,3.4,3.15,2.69,3.86,3.73
CCOC(=O)C1=C(C)NC(C)=C(C(=O)OC)C1c1cccc([N+](=O)[O-])c1 (stereo not drawn) [Nitrendipine],1,0.871,0.908,1.33,0.709,0.934
C#C[C@]1(O)CC[C@H]2[C@@H]3CCC4=CC(=O)CC[C@@H]4[C@H]3CC[C@@]21CC [Levonorgestrel],1.01,0.81,0.624,0.673,0.994,0.816
C=CC(=O)N1C[C@H](Nc2ncnc3[nH]ccc23)CC[C@@H]1C,1.27,0.386,1.09,0.936,0.582,0.786
Cc1ccc(C(=O)C(C)CN2CCCCC2)cc1 (stereo not drawn) [Tolperisone HCl],0.966,0.611,1.08,0.909,0.439,0.725
COc1ccnc(C[S+]([O-])c2nc3cc(OC(F)F)ccc3[nH]2)c1OC (stereo not drawn) [Pantoprazole sodium],0.766,0.778,1.1,1.01,1.03,0.752
CN(C)CCCCC(=O)Nc1ccc(NC(=S)NC(=O)c2ccc(C(C)(C)C)cc2)cc1 [Tenovin-6],2.9,3.08,1.61,3.01,3.46,1.95
CCC(C(=O)O)c1ccc(N2Cc3ccccc3C2=O)cc1 (stereo not drawn) [Indobufen],0.947,0.717,1.19,1.01,0.618,1.31
COC(=O)/C=C/C(=O)OCCN1C(=O)CCC1=O [Diroximel Fumarete],0.82,0.396,1.17,1.24,0.611,0.814
CC(=O)O[C@H]1CC[C@@]2(C)C(=CC[C@@H]3[C@@H]2CC[C@]2(C)C(c4cccnc4)=CC[C@@H]32)C1 [Abiraterone Acetate],1.52,1.19,0.94,0.94,0.44,0.818
Cc1nc(NC(=O)N2CCC[C@H]2C(N)=O)sc1-c1ccnc(C(C)(C)C(F)(F)F)c1 [Alpelisib (BYL719)],1.4,1.45,1.3,2.29,1.09,2.02
Cc1[nH]c2ccccc2c1CCNCc1ccc(/C=C/C(=O)NO)cc1 [Panobinostat],3.44,4.4,4.84,3.48,4.4,3.58
O=C(O)c1cccnc1Nc1cccc(C(F)(F)F)c1 [Niflumic acid],0.923,1.01,1.02,1.24,1.19,1.26
O=C(OC(C(F)(F)F)C(F)(F)F)N1CCN(Cc2ccc(C(F)(F)F)cc2N2CCCC2)CC1,1.62,1.13,0.875,1.46,1.27,1.66
CCN(CC)CC(=O)Nc1c(C)cccc1C [Lidocaine hydrochloride],0.709,0.8,0.919,0.862,0.656,1.35

Structure (SMILES),Euclidean distance (786-O),Euclidean distance (A549),Euclidean distance (DU145),Euclidean distance (FB),Euclidean distance (HEPG2),Euclidean distance (OVCAR4)
CCN[C@H]1C[C@H](C)S(=O)(=O)c2sc(S(N)(=O)=O)cc21 [Dorzolamide HCl],1.17,0.786,1.03,1.31,1.06,1.09
Cc1c(Nc2ncccc2C(=O)O)cccc1C(F)(F)F [Flunixin Meglumin],1.03,0.853,0.874,0.516,1.42,1.88
CC[C@H]1OC(=O)[C@H](C)[C@@H](O[C@H]2C[C@@](C)(OC)[C@@H](O)[C@H](C)O2)[C@H](C)[C@@H](O[C@@H]2O[C@H](C)C[C@H](N(C)C)[C@H]2O)[C@](C)(O)C[C@@H](C)CN[C@H](C)[C@@H](O)[C@]1(C)O [Azathramycin],1.51,0.559,0.734,0.693,1.08,0.873
C[C@H](N[C@@H](CCc1ccccc1)C(=O)O)C(=O)N1CCC[C@H]1C(=O)O [Enalaprilat Dihydrate],1.22,1.17,0.803,0.927,0.793,1
COc1cc2ncnc(Nc3ccc(O)c(Br)c3)c2cc1OC,1.36,1.35,1.92,1.7,1.64,0.933
COc1ccc(Cl)cc1NC(=O)Nc1cc(C)nc2ccccc12,1.14,1.85,1.06,1.02,0.631,1.47
Cc1ccc(NC(=O)c2cccc(N(C)C)c2)cc1NC(=O)c1ccc(O)cc1,2.67,2.66,2.38,2.03,1.55,2.26
O=C1CN(/N=C/c2ccc([N+](=O)[O-])o2)C(=O)N1 [Nitrofurantoin],1.11,0.86,1.02,0.744,0.699,0.831
Oc1ccc(O)cc1 [Hydroquinone],1.49,1.06,1.21,1.36,1.04,1.09
O=C1Nc2ccc(Cl)cc2[C@@](C#CC2CC2)(C(F)(F)F)O1 [Efavirenz],1.21,1.3,2.23,1.28,0.747,1.1
Nc1nc2n[nH]nc2c(=O)[nH]1 [Azaguanine-8],1.55,0.834,0.699,1.27,1.17,0.737
COc1ncnc(NS(=O)(=O)c2ccc(N)cc2)c1OC [Sulfadoxine],0.66,1.24,0.743,0.491,0.397,1.39
CN(CCOc1ccc(CC2SC(=O)NC2=O)cc1)c1ccccn1 (stereo not drawn) [Rosiglitazone],1.31,0.979,0.878,1.79,0.962,1.14
CC(=O)OCC(=O)[C@@]1(O)CC[C@H]2[C@@H]3CCC4=CC(=O)CC[C@]4(C)[C@H]3[C@@H](O)C[C@@]21C [Hydrocortisone acetate],1.17,2.28,1.4,1.96,1.05,1.41
CN1C(=O)C(C)(C)Oc2c(-c3cn(C)c(=O)c4[nH]ccc34)cc(S(C)(=O)=O)cc21,4.28,2.7,2.87,3.94,2.29,2.42
OC[C@@H](O)[C@@H](O)[C@H](O)[C@H](O)CO [D-Mannitol],1.14,0.536,0.826,0.744,0.415,0.791
C#Cc1cccc(Nc2ncnc3cc(OCCOC)c(OCCOC)cc23)c1 [Erlotinib],1.68,2.34,1.94,3.62,0.991,1.87
O=C1c2c(O)ccc(O)c2C(=O)c2c(NCCNCCO)ccc(NCCNCCO)c21 [Mitoxantrone HCl],4.89,4.24,3.24,4.31,4.05,6.27
C1CCN2C[C@@H]3C[C@@H](CN4CCCC[C@@H]34)[C@H]2C1 [(-)-Sparteine Sulfate],0.93,0.957,0.846,1.03,0.474,1.04
Cc1cnc(Nc2ccc(OCCN3CCCC3)cc2)nc1Nc1cccc(S(=O)(=O)NC(C)(C)C)c1,4.21,4.4,2.95,4.43,2.96,3.56
CCCCC(=O)N(Cc1ccc(-c2ccccc2-c2nn[nH]n2)cc1)C(C(=O)O)C(C)C.CCOC(=O)C(C)CC(Cc1ccc(-c2ccccc2)cc1)NC(=O)CCC(=O)O (stereo not drawn) [Sacubitril/valsartan (LCZ696)],0.856,0.709,1.24,1.04,0.622,1.01
O=C1CN2Cc3c(ccc(Cl)c3Cl)N=C2N1 [Anagrelide HCl],0.871,0.869,0.905,1.18,1.01,1.53
CNC(=C[N+](=O)[O-])NCCSCc1ccc(CN(C)C)o1 [Ranitidine],0.881,0.596,0.696,0.903,1.02,0.83
C[C@@H](Oc1cc(-n2cnc3ccc(CN4CCN(C)CC4)cc32)sc1C(N)=O)c1ccccc1C(F)(F)F,3.44,3.82,4.26,3.6,3.95,2.85
